The supplement of paper PMC11417369
± gives the standard deviation of the averaged measurements. Whole data set: some 25,000 sequences, median “ln(normalized median fluorescence intensity)” near 10, cut for the highest 2% near 12. The full list was thinned out, with the highest values kept by preference.

System: PfAP2-G AP2 domain (GST-tagged)
Assay: gcPBM binding intensity (ln(normalized median fluorescence intensity)); higher = stronger DNA binding
Procedure, shortened: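 After 1 h on an Agilent 4 × 180k array of primer-extended double-stranded 36-bp intergenic genomic probes and negative controls, bound GST-tagged P. falciparum DNA-binding domains were detected with Alexa488 anti-GST antibody and scanned at 488 nm. The domains had been expressed in E. coli, and binding took place in 1× PBS with 1% milk, 0.2 mg/ml BSA, 0.5% salmon testes DNA and 0.03% Triton X-100. Binding intensity is the highest Masliner-normalised natural-log median intensity across replicate spots of either probe orientation.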

Sequence | gcPBM binding intensity (ln)
TTTCCTGGTCAAGGGGTTACGGTTACGTCCTCTTGC [CACACA_negctrl_site856] | 10.7 ± 0.49
CATGCTTATATGTGCACACACAAAAGAAAAGAAAAA [CACACA_site1655] | 10.6 ± 0.62
TTTATATTTAAAAGGATGCACTACAAATTCTAAATA | 10.3 ± 0.3
ATTTTTCTAAAATACTGTACAAAGGTGCATAAAAAG [XGTACX_site4425] | 11 ± 0.64
ATAAATAAATAAAAGCGTACATATATATAAAATATA [XGTACX_site8107] | 11.6 ± 0.88
TAAGTTATATGTACTACACACGTACACAAAATAAGA [CACACA_site9237] | 11.8 ± 1
AAAAAAAAAAAAACAAGTACAAAGGATAGAAAAAAA [XGTACX_site4133] | 11.2 ± 0.71
TTAAAGCTTGCATATACACACATACATAAATTCATA [CACACA_site7208] | 10 ± 0.18
ATATATATATATATATGTACACATATATGTGTTTGT [XGTACX_site62] | 11.4 ± 0.88
AGTATACTCGGACACACACACACATATATATATATA [CACACA_site5031] | 11.1 ± 0.51
AATTATAATAATAATAGTACATAAGTATATAAATAA [XGTACX_site2400] | 11 ± 0.62
TTTTTTTTTTTTTAAACATGCATAATAAATATAATA [TGCATGCA_site265] | 9.81 ± 0.35
AAAGAATTTAAATATTGTACGCAATATATAAAAAAA [XGTACX_site7616] | 11.5 ± 0.92
TTTATTTTGTAGTGTACACATATATATATATATATA [CACACA_site5843] | 11.7 ± 0.96
TAATGTATGAAATAAACACACAAGTAAGTACATAAA [CACACA_site2451] | 11.6 ± 0.98
TATTTACATTTTAGTAGTACATATATGTATATATAT [XGTACX_site6839] | 11.3 ± 0.79
TTTTAATGATATATGAGTACACATTGTTTTTTATAA [XGTACX_site1072] | 11.6 ± 1
ATATAATAATATTATACATGCAAAATATGTTCTTCA [TGCATGCA_site115] | 9.795 ± 0.049
GCATTCATTTTTAATACACACAAAAAAAAAATAAAA [CACACA_site2408] | 10.2 ± 0.42
GATAATGAATGATGCACACTAAAAATATTCTACAAC [CACACA_site3622] | 10.185 ± 0.007
TATATTTTATAAAAAAGTACACATGAAAATGTATTT [XGTACX_site5889] | 11.5 ± 1.1
CATTTTATTTTAATATGTACTTAAAGAAAAAAAATT [XGTACX_site7670] | 11.2 ± 0.82

Sequence | gcPBM binding intensity (ln)
TATTTTATATAAAGGTGTACTTATACAAAAATATAT [XGTACX_site7435] | 11.5 ± 0.88
TTTTTTAATAAATGGTGTACATATTTTTTTTATACT [XGTACX_site8584] | 11.8 ± 0.87
TCATATATATTATACACACACATATATAAATATATA [CACACA_site967] | 10 ± 0.23
TACATATTTTTTATGTGTACATATTTTTTATGTGTA [XGTACX_site443] | 11.4 ± 0.76
TACACCCACCCACATACACACACATACACATATATA [CACACA_site8503] | 10.3 ± 0.35
GTGTAGTAAAATCGATGTACGTACAAATCAATTATT [XGTACX_site7662] | 11.8 ± 0.83
TTTGATTTTAATGTGTGTACACATTTATTTATATAA [XGTACX_site4806] | 11.8 ± 1.2
TATACATAAAACAGTTCACACATTGTATGAATATAT [CACACA_site4751] | 9.855 ± 0.035
GAATTATAAGAATAAACACACAAGCTTAAAAAAAAA [CACACA_site1204] | 9.74 ± 0.18
TATATAAAAAGTAATTGTACATATATATATATATAT [XGTACX_site7953] | 10.9 ± 0.68
TATCCATTATTTAAAAGTACAAAAAACGATTTACAC [XGTACX_site2979] | 11.3 ± 0.8
AAGAAAAAACAAACATGTACACATAATTTAGTTTTT [XGTACX_site3121] | 11.4 ± 0.89
CAACACTTATTGAAACGTACGCATATAGTTTCTTTT [XGTACX_site8960] | 11 ± 0.55
ACATACATACATACATACATACATACATACATACAT [XGTACX_negctrl_site315] | 10.6 ± 0.57
TTAGTTTATTGGTACTGTACTTTTTTTTTCTCCATT [XGTACX_site8618] | 11.9 ± 0.91
ATATATATATCTAATTGTACATATTTTATAAATAAG [XGTACX_site4840] | 11 ± 0.52
AATATGTAATAGTGTACACATATATCTGTATTTATG [CACACA_site4252] | 11.6 ± 0.91
TTAACATAAATTGTGTCATTTTTTTTTTTTTTTTTA [CACACA_negctrl_site1221] | 9.725 ± 0.021
AAATTTAGTAAAAAATGTACGTAAAATGTAAAATAT [XGTACX_site1314] | 11.5 ± 0.73
TTTTTTTTTTTTTTTTTTTTTTTATGTTCTTAAAAA [GTGCAC_negctrl_site62] | 9.56 ± 0.35
AAAAAAAAAAAACATACACACATACATACAGATATA [CACACA_site4681] | 9.94 ± 0.13
TTTGATGGTACACGTACACACCTTGCAAATATTTTT [CACACA_site4645] | 11.8 ± 1

Sequence | gcPBM binding intensity (ln)
AATAAAAAAAATTTCTGTACATATATTTATTATATA [XGTACX_site1883] | 11.1 ± 0.74
AAAAAAAAAATGTGCACACGCGTACACCCAAAAAAA [CACACA_site5149] | 11.7 ± 0.99
TATTAAAAGGTGAGTACACACATATATGTGTATATA [CACACA_site7070] | 11.4 ± 0.83
CACAAACACCCAAACACACACACACCGACATACATA [CACACA_site4410] | 10.2 ± 0.27
AAATAAAATAAAAGCACACAAAATGTAAATAATTAT [CACACA_site2775] | 10.01 ± 0.035
GTGTAATATATTTTTCGTACATATTATATATATATA [XGTACX_site1675] | 11 ± 0.69
AATAATTAAATATATTTATAACAGGAAAATATTTAT [XGTACX_negctrl_site175] | 10.2 ± 0.16
AGATAAAAAAAGTACACACACACATATATATATATA [CACACA_site3072] | 11.6 ± 0.93
CATATGCGTCTTGCCTTGCACACTTTTATGAAAAAA [CACACA_site2055] | 10.4 ± 0.26
GTATTCATGCTAAAGGTGCAATAATTTTTATAATAA [GTGCAC_site9603] | 10.2 ± 0.21
CCCTCAACGAATTTGAGTACACATTTTAAATGATAT [XGTACX_site7763] | 11.7 ± 1.1
AAATTATATATAAAATGTACATATGTAGGTAATTTT [XGTACX_site5047] | 10.9 ± 0.49
ATTTTTTCTGTCTTAATTGGACCCACTGCAAATGGG [CACACA_negctrl_site1158] | 10.9 ± 0.54
AAAATTTTTCTTAAAGCATGCACAATTAAGAAGACG [TGCATGCA_site883] | 10.2 ± 0.13
ATGACTTACATATATAGTACTTTGTTTTGGAGTTGC [XGTACX_site94] | 10.8 ± 0.45
TACATATACATATACACACACACACCCAAATAAATA [CACACA_site1344] | 10.3 ± 0.35
TGATCTTTACACATATTATATATATATAAAAAAAAA [XGTACX_negctrl_site360] | 9.99 ± 0.26
TTACAAATAATTTGTTGTACGCTTTTTTTCTTTTTT [XGTACX_site7199] | 11.7 ± 1.1
CATATTAGGACAAAGTGTACATATATATATATATAT [XGTACX_site1172] | 11.4 ± 0.86
TTAAAATTAAAAATGCGTACACATATACATAAAAAA [XGTACX_site1915] | 11.7 ± 1
AATTTACAAAAAAGAAAAAAAAAAAAAAAGATACTT [CACACA_negctrl_site1434] | 9.65 ± 0.071
CATACACCCATACATACACACATACATATATATATA [CACACA_site8591] | 10.2 ± 0.11
